In PubChem BioAssay AID588727 (Southern Research Specialized Biocontainment Screening …, 2011):
Out of some 350,000 compounds screened, about 450 (0.13%) were called active. No rule for the calls is given here. The list is a sample of the results. Entries with a potency or affinity are not part of this list.

Assay: inhibitors of VEEV TC-83 cytopathic effect, confirmation, Vero cells (AID 588727)
Conditions: VEEV TC-83 cytopathic effect inhibition, at 20 µM; stronger effect = higher value unless noted

SMILES	inhibition	outcome
Cc1ccc(NS(=O)(=O)c2cccc3cccnc23)c(Cl)c1	1.97% (inactive)	
Cc1ccc(S(=O)(=O)Nc2cccc3cccnc23)cc1	5.25% (inactive)	
O=S1(=O)N=C2CCCCCN2C(c2ccc(Cl)cc2)N1 (stereo not drawn)	0.81% (inactive)	
CCCCN1C(Nc2ccccc2)=NC[C@@H]1C	0.29% (inactive)	
COc1ccc(C(C(=O)NC2CCCC2)N(C(=O)c2ccco2)c2ccc(OC)c(OC)c2)cc1 (stereo not drawn)	0.66% (inactive)	
CC(C)NC(=O)N(C)C[C@@H]1Oc2c(NS(=O)(=O)c3ccccc3)cccc2C(=O)N([C@@H](C)CO)C[C@@H]1C	0.31% (inactive)	
O=c1nc(/C=C/c2ccc(O)c(O)c2)oc2ccccc12	1.28% (inactive)	
COc1ccc(/C=C/c2nc3ccccc3c(=O)o2)cc1	3.84% (inactive)	
O=C1NC(=O)c2cc(NC(=O)c3cccc4ccccc34)ccc21	2.09% (inactive)	
CC12CCC(=O)CC1CCC1C2CCC2(C)C1CCC2(O)C(=O)CO (stereo not drawn)	10.6% (inactive)	
C[C@]1(O)CCC2C3CC[C@@H]4CC(=O)CC[C@]4(C)C3CC[C@@]21C (stereo partly drawn)	inactive	
Cn1cc(CN2CCC(CO)CC2)c(-c2ccc(Oc3ccccc3)cc2)n1	0.54% (inactive)	
Cn1cc(CN2CCC(O)CC2)c(-c2ccc(Oc3ccccc3)cc2)n1	1.33% (inactive)	
COc1cccc(CN2CC(C(=O)NCCCn3ccnc3C)CCC2=O)c1 (stereo not drawn)	0.67% (inactive)	
CC(C)c1nnc(SCC(=O)N2CCc3ccccc32)n1N	inactive	
COc1ccc(/C=C/C(=O)c2c(C)nc3ccccn23)cc1	5.86% (inactive)	
C/C(=N\NC(=O)c1c(C)nc2ccccn12)c1cccc([N+](=O)[O-])c1	0.31% (inactive)	
Cc1ccc(S(=O)(=O)NNC(=O)c2sc(NS(=O)(=O)c3ccccc3)nc2C)cc1	2.55% (inactive)	
COc1ccc(CNC(=O)C(C)Sc2nc3ccccc3c(=O)n2CCCN2CCOCC2)cc1 (stereo not drawn)	0.34% (inactive)	
CC(=O)c1cccc(NC(=O)CSc2nc3ccccc3c(=O)n2CCCN2CCOCC2)c1	8.56% (inactive)	
Cc1ccc2nnnc(-c3ccccc3)c2c1	0.17% (inactive)	
c1ccc(-c2nnnc3ccccc23)cc1	0.46% (inactive)	
COC(c1ccccc1)c1nc2ccccc2[nH]c1=O (stereo not drawn)	0.57% (inactive)	

SMILES	inhibition	outcome
O=C(CCCSc1nc2ccccc2[nH]1)Nc1ccccc1	inactive	
COc1cc(NC(=S)NC(=O)c2c(OC)cccc2OC)ccc1NC(=O)c1cccs1	3.81% (inactive)	
COc1cc(NC(=S)NC(=O)c2cc(C)cc(C)c2)ccc1NC(=O)c1cccs1	8.93% (inactive)	
Cc1ccc(Cl)cc1Nc1nc(N2CCOCC2)nc(N2CCOCC2)n1	inactive	
O=C(CC(=O)c1ccccc1O)c1cccc(F)c1	2.48% (inactive)	
CC(C)(C)c1ccc(C(=O)CC(=O)c2cc(Cl)ccc2O)cc1	1.44% (inactive)	
Cc1ccc(C(=O)CC(=O)c2cccc(F)c2)c(O)c1	1.73% (inactive)	
Cc1ccc(O)c(C(=O)CC(=O)c2ccc(C(C)(C)C)cc2)c1	2.3% (inactive)	
CCN(CC)C(=O)Cn1cc(S(=O)(=O)CC(=O)N2CCOCC2)c2ccccc21	1.34% (inactive)	
CCc1cccc(CC)c1-n1c(SCc2cc(=O)n3ccsc3n2)nnc1-c1cccnc1	inactive	
CN(C(=O)COC(=O)/C=C/c1ccc(S(=O)(=O)N2CCc3ccccc32)cc1)C1CCS(=O)(=O)C1 (stereo not drawn)	0.84% (inactive)	
CC(CCc1ccccc1)OS(N)(=O)=O (stereo not drawn)	0.425% [measured here: 10K pilot screen inhibition, stronger effect = higher value]	inactive
OC(COc1ccc(CNCCc2ccccc2F)cc1)CN1CCCCC1 (stereo not drawn)	4.19% (inactive)	
Cc1n[nH]c(C)c1CCNCc1ccc(OCC(O)CN2CCCCC2)cc1 (stereo not drawn)	0.96% (inactive)	
N/C(=N\OCc1ccc([N+](=O)[O-])cc1)c1ccccn1	0.33% (inactive)	
CC(=O)Nc1ccccc1C(=O)OCC(=O)c1ccccc1Cl	0.205% [measured here: 10K pilot screen inhibition, stronger effect = higher value]	inactive
CNC(=S)NCc1ccc2[nH]c3c(c2c1)CCCC3	0.13% (inactive)	
CC(C)CC(=O)NCc1ccc2[nH]c3c(c2c1)CCCC3	1.23% (inactive)	
CC(C)C[C@H]1CNC(=S)N1CC1CCN(CCCCc2ccccc2)CC1	inactive	
O=C1C2CCCN2C(c2cccs2)N1c1ccc(F)cc1 (stereo not drawn)	inactive	
COc1cccc(N2C(=O)C3CCCN3C2c2cccs2)c1 (stereo not drawn)	1.22% (inactive)	
CN(c1ccc(OCC(=O)Nc2cc(Cl)ccc2C(=O)O)cc1)S(=O)(=O)c1ccc(F)cc1	1.87% (inactive)	
CC(=O)Nc1ccc(S(=O)(=O)N(C)c2ccc(OCC(=O)Nc3ccccc3C(C)=O)cc2)cc1	11% (inactive)	
